# Hit rate of the full screen: of about 220,000 compounds, about 2,000 (0.91%) were called active. Another 2% or so got no clear call; they are omitted. A selection follows. Measured potencies and affinities stand elsewhere. Values without a mark were called inactive. Cut-off read from the data, not from the text of the source: inconclusive = inhibition above about 80% without an active follow-up result; inactive = below that; test concentration not stated here.
# Assay: M. tuberculosis H37Rv growth inhibitors, H37Rv strain (AID 1626);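 note: bacteria incubated seven days before Alamar blue readout; 0% = bacteria only wells and 100% = bacteria with antibiotic wells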
# Details: stronger effect = higher value, concentration not given here
row,Structure (SMILES),inhibition [%]
1,O=C(O)c1ccc(COc2ccccc2/C=C2\NC(=O)N(Cc3ccccc3F)C2=O)cc1,-2.79
2,CN=C(Nc1ccccc1)SC1CC(=O)N(c2ccc(C(=O)OC)cc2)C1=O (configuration not stated),-2.27
3,CN=C(Nc1ccccc1OC)SC1CC(=O)N(c2ccc(C(=O)OC)cc2)C1=O (configuration not stated),7.4
4,COc1ccc(N=Cc2c(O)n(Cc3ccccc3)c(=S)[nH]c2=O)c(OC)c1,6.73
5,O=C(CSc1nnc(-c2cccnc2)n1-c1ccccc1)NCc1ccc2c(c1)OCO2,6.03
6,CC(Oc1ccc(Cl)cc1Cl)c1ccn[nH]1 (configuration not stated),2.27
7,O=C(O)CCC(=O)NN1C(=O)c2ccccc2NC1c1ccco1 (configuration not stated),-6.39
8,COc1ccc(NC(=O)c2cc3ccc4c5ccccc5[nH]c4c3cc2O)cc1,2.53
9,CC(=O)Nc1ccc2[nH]c3ccccc3c2c1,10.6
10,CC(OC(=O)c1ccccc1O)C(=O)Nc1cccc(Cl)c1 (configuration not stated),3.01
11,CCC(Sc1nc(C)cc(=O)[nH]1)C(=O)Nc1nnc(C)s1 (configuration not stated),-7.53
12,CCOc1ccc2nc(NC(=O)c3ccoc3C)sc2c1,8.64
13,CCOc1ccc2nc(NC(=O)C3=NNC(=O)CC3)sc2c1,46.3
14,CCOc1ccc2nc(NC(=O)Nc3ccccc3)sc2c1,1.1
15,CCOC(=O)Cc1nnc(NC(=O)C(CC)Sc2nc(C)cc(=O)[nH]2)s1 (configuration not stated),-0.83
16,CCOc1ccc2nc(NC(=O)c3cccnc3)sc2c1,3.09
17,c1ccc(CNC2=NCCCCC2)cc1,-3.52
18,COCCN(CC(=O)NC1CCCCC1)C(=O)CSc1nc2ccccc2o1,-4.79
19,CC(C)N1C(=O)c2ccc(C(=O)O)cc2C1=O,2.62
20,CCOC(=O)C1=C(C)NC(=S)N(C=O)C1c1ccccc1 (configuration not stated),6.03
21,Cc1ccc(SCC(=O)NCc2cccnc2)cc1,-4.12

row,Structure (SMILES),inhibition [%]
1,O=c1[nH]c2ccccc2c2nc3ccccn3c12,-1.5
2,O=c1[nH]c2ccccc2c(O)c1O,-3.51
3,Cc1ccc(-c2nc(CS(=O)CC(=O)NCc3ccccc3)c(C)o2)cc1 (configuration not stated),3.18
4,O=C(Nc1ccc(Nc2ccccc2)cc1)C1CC1,-4.99
5,O=C(Nc1ccc(Oc2ccc(NC(=O)C3CCCO3)cc2)cc1)C1CCCO1 (configuration not stated),-8.27
6,O=C(Nc1ccc(N2CCOCC2)cc1)C1CC1,-4.12
7,O=C(Nc1ccc(Cc2ccc(NC(=O)C3CC3)cc2)cc1)C1CC1,7.74
8,COc1ccc(NC(=O)C2CCCO2)cc1 (configuration not stated),-10
9,CS(=O)(=O)N1CCC(C(=O)Nc2ccc(Oc3ccccc3)cc2)CC1,2.66
10,O=C(CCc1n[nH]c(=O)[nH]c1=O)N1CCCCC1,-1.04
11,COc1cc(C(O)P(=O)(OCC(C)C)c2ccc(N(C)C)cc2)cc(OC)c1OC (configuration not stated),-2.15
12,CCCc1[nH]nc2c1C(c1ccc(OCCN3CCOCC3)c(OC)c1)C(C#N)=C(N)O2 (configuration not stated),-0.42
13,CCC(CO)Nc1nc(CN2CCCCC2)nc2scc(-c3ccccc3)c12 (configuration not stated),7.81
14,OCC1CCCN(c2nc(CN3CCCCC3)nc3scc(-c4ccccc4)c23)C1 (configuration not stated),1.65
15,CN1CCN(c2nc(-c3cccnc3)nc3scc(-c4ccccc4)c23)CC1,-0.01
16,CC1CCCN(c2nc(-c3cccnc3)nc3scc(-c4ccccc4)c23)C1 (configuration not stated),10.2
17,CCCn1nc(C(=O)Nc2nnc(CC)s2)c2ccccc2c1=O,-9.02
18,CC1CN(C(=O)N(C)C)CCN1C(=O)N(C)C (configuration not stated),-15.9
19,CC(=O)c1c(-c2ccc(Cl)cc2Cl)noc1C,2.75
20,COc1cc(NC(=O)c2ccc(OC)c([N+](=O)[O-])c2)ccc1NC(=O)c1ccco1,-4.07
21,COc1ccccc1NC(=S)N(Cc1ccco1)Cc1cc2cc(C)c(C)cc2[nH]c1=O,6.98

row,Structure (SMILES),inhibition [%]
1,Cc1ccc(S(=O)(=O)Nc2nc3cc(C)c(C)cc3[nH]2)cc1,8.1
2,Cn1c(SCC(=O)N2CCCC2)nc2ccccc21,3.37
3,O=C(NCc1ccco1)c1cc2n(n1)C(C(F)(F)F)CC(c1ccc(F)cc1)N2 (configuration not stated),42
4,Cc1c(CNC(=O)c2cnn3c2NC(c2ccccc2)CC3C(F)(F)F)cnn1C (configuration not stated),-9.25
5,O=C(NCc1ccco1)c1cnn2c1NC(c1ccccc1)CC2C(F)(F)F (configuration not stated),2.86
6,CCCn1cc(NC(=O)c2cc3n(n2)C(C(F)(F)F)CC(c2ccccc2)N3)cn1 (configuration not stated),0.85
7,O=C(NCc1ccco1)c1cc2n(n1)C(C(F)(F)F)CC(c1ccc(Br)cc1)N2 (configuration not stated),74.2
8,O=C(NCc1cccc(Cl)c1)c1cnn2c1NC(c1ccco1)CC2C(F)(F)F (configuration not stated),6.69
9,O=C(O)c1cc2n(n1)C(C(F)(F)F)CC(c1ccccc1)N2 (configuration not stated),-8.1
10,Cc1nn(C)cc1CNC(=O)c1cnn2c1NC(c1ccc(Br)cc1)CC2C(F)(F)F (configuration not stated),3.8
11,Nc1nnc(CCCCCCCCCCc2nnc(N)s2)s1,-1.56
12,CC(C)(C)n1nc2c(c1NC(=O)COc1ccc(Cl)cc1)CS(=O)(=O)C2,1.01
13,CCN(C(=O)COC(=O)/C=C/c1ccc(S(=O)(=O)N2CCc3ccccc32)cc1)C1CCS(=O)(=O)C1 (configuration not stated),-3.11
14,Cc1c(Cl)cccc1S(=O)(=O)N1CCC(C(=O)NNC(=O)C2CC2)CC1,0.53
15,CCOC(=O)c1c(C)[nH]c(C(C)=O)c1C,-0.35
16,COC(=O)c1ccc(C2C(C(C)=O)=C(O)C(=O)N2CCO)cc1 (configuration not stated),-1.96
17,COc1cccc(NC(=O)N[C@@H](Cc2ccccc2)C(=O)O)c1,1.84
18,CN(C)c1ccnc(SCc2ccccc2Cl)c1C#N,11.8
19,COc1cccc(C2CC(C(F)(F)F)n3ncc(C(=O)NCc4ccco4)c3N2)c1 (configuration not stated),3.27
20,Cc1ccc(C2CC(C(F)(F)F)n3ncc(C(N)=O)c3N2)cc1 (configuration not stated),-4.41

# Source: PubChem BioAssay AID1626 (SRMLSC, 2009)
